Among the data in PubChem BioAssay AID2234 (The Scripps Research Institute Molecular Screening Center, 2010) are inhibition values, retold here.

Screen size: about 320,000 compounds; about 480 (0.15%) were called active. Rule as the data show it: active = inhibition above about 33%; inactive = the rest. Many of the other results were omitted from the sample, so actives are more common in it than they were.

Chain of Lytic switch protein BZLF1 (Epstein-Barr virus (strain B95-8)) (P03206 whole entry, looked up): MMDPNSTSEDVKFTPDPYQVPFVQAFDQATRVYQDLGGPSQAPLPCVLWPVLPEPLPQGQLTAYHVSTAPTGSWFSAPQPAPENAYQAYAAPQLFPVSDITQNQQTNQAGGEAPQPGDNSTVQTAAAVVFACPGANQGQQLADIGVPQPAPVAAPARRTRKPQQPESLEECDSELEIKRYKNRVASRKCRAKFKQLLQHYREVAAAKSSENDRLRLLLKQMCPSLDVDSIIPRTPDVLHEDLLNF

The experiment concerns the target Lytic switch protein BZLF1 (Epstein-Barr virus (strain B95-8)) (UniProt P03206). Description: Zta-DNA interaction blockers, Epstein-Barr virus – biochemical, fluorescence polarization, single concentration, counter-screen for EBNA-1 inhibitor project, primary screen (AID 2234). As to conditions: ZTA-DNA binding, at 11 µM, stronger effect = higher value. A general note: In fluorescence polarisation assays a small probe gives low polarisation when free and higher when bound to something large.
On to `O=C(N/N=C/c1cccc2cccnc12)[C@H]1C[C@@H]1c1ccccc1`, for which the inhibition was -1.05% (inactive).

Consider `C=CCn1c(COc2ccc(F)cc2)nnc1SCC(=O)Nc1cccc(S(N)(=O)=O)c1`, for which the inhibition is 3.26% (inactive).

Take `O=S(=O)(Nc1ccc2nc(-c3ccco3)[nH]c2c1)c1ccccc1`: the inhibition is -14.9% (inactive).

With `CC1CCCCC1NC(=O)c1cn(C)c2ccc(S(=O)(=O)N3CCOCC3)cc2c1=O` (stereo not given), the inhibition is 3.74% (inactive).

On to `O=C(CSc1nc(C2CC2)nc2ccccc12)Nc1cccc(O)c1`, for which the inhibition is -4.91% (inactive).

As for `Cn1cnc2c1c(=O)n(Cc1c(Cl)cccc1Cl)c(=O)n2C`, the inhibition is -29.3% (inactive).

Turning to `CCOc1cc(C)c(S(=O)(=O)NCc2ccccn2)cc1C`, the inhibition is 12.5% (inactive).

For the molecule `CCC(C)C(=O)Nc1ccccc1N1CCN(c2ccc(F)cc2)CC1` (stereo not given), the inhibition was -25.1% (inactive).

For `COCCOC(=O)C1=C(C)NC(=O)NC1c1cc2c(cc1Br)OCO2` (stereo not given), the inhibition is -2.42% (inactive).

In the case of `CN1CCN(CCCNC(=O)c2ccc(/C=C3\Oc4ccccc4N(Cc4ccc(Cl)cc4)C3=O)cc2)CC1`, the inhibition is 45.5% (active).

For the molecule `CCOC(=O)CN(C(=O)CN1CCOCC1)c1ccc(Br)cc1`, the inhibition was 13% (inactive).

As to `Cc1ccc(C(=O)O)cc1-c1ccc(/C=C2\SC(=O)N(CC(=O)Nc3ccc4c(c3)OCO4)C2=O)o1`, the inhibition was 9.2% (inactive).

With `CCN(CC)c1ccc2oc(=O)c(C)nc2c1`, the inhibition was 112% (active).

Turning to `COC(=O)c1c(-c2ccsc2)oc2ccc(-c3cc(OC)c(OC)c(OC)c3)cc12`, the inhibition was -1.27% (inactive).

As to `Clc1ccc(-n2nnnc2CN2CCCCC2)cc1Cl`, the inhibition was 7.74% (inactive).

As to `O=C(Cc1ncc(C(F)(F)F)cc1Cl)Nc1cccc(Br)c1`, the inhibition was -13.5% (inactive).

As for `COc1ccccc1-n1ccnc(SCC(=O)NC2CCCCC2)c1=O`, the inhibition is -6.9% (inactive).

Turning to `Cn1cnc2c1c(=O)n(Cc1ccccc1C#N)c(=O)n2C`, the inhibition was 95.5% (active).

With `O=C(Nc1ccc(F)cc1F)N1CCCN(CCOc2ccccc2)CC1`, the inhibition is -6.16% (inactive).

`CC12CCC(=O)N1C(C(=O)NCCN1C(=O)S/C(=C\c3ccccc3F)C1=O)CS2` (stereo not given): the inhibition is -4.27% (inactive).

As to `CCCN1CCN(C(=O)CCCNC(=O)c2ccc(Cl)cc2)CC1`, the inhibition was 1.38% (inactive).

In the case of `O=C(Cn1c(-c2ccc(Cl)cc2)noc1=O)N1CCN(c2ccccc2F)CC1`, the inhibition was -6.32% (inactive).

Consider `CCn1c(O)c2ccc(C(=O)N=NC(=O)c3cccnc3)cc2c1O`, for which the inhibition was -7.57% (inactive).

With `CCC1CCC/C1=N\NC(=O)c1ccc(Cl)cc1` (stereo not given), the inhibition was 4.98% (inactive).

`Cc1ccccc1CN1C(=O)c2ccccc2Sc2ccc(C(=O)NCCCN3CCOCC3)cc21`: the inhibition is 5.14% (inactive).

As to `CCCCC1N2CC3([N+](=O)[O-])CN1CC([N+](=O)[O-])(C2)C3(C)C` (stereo not given), the inhibition was 7.41% (inactive).

Consider `Cc1ccc(OCC(=O)Nc2ccccc2C(=O)NC2CC2)cc1C`, for which the inhibition is 1.2% (inactive).

Regarding `N#CCSc1nc2ccc(N3CCOCC3)cc2c(=O)n1CCc1ccccc1`, the inhibition was -10.6% (inactive).

With `COc1cc(C(=O)NNC(=O)CN2C(=O)NC3(CCCC3)C2=O)cc(OC)c1OC`, the inhibition is 7.35% (inactive).

As for `COc1ccc(-c2nnc(SC(=O)N3c4ccccc4Sc4ccccc43)o2)cc1`, the inhibition was 6.65% (inactive).

In the case of `CC1=CC2=NC(=O)CC(C)(C(=O)N(CC(=O)NC(C)(C)C)Cc3ccccc3)N2C=C1` (stereo not given), the inhibition was -6.91% (inactive).

As for `O=C(Nc1cccc(-c2nc3ccccc3[nH]2)c1)c1ccc(C(=O)Nc2cccc(-c3nc4ccccc4[nH]3)c2)cc1`, the inhibition is 84% (active).

In the case of `COc1ccc(C(=O)NCCn2nc(C)cc2C)cc1OC1CCN(C(C)=O)CC1`, the inhibition is -1.11% (inactive).

Turning to `CC(C)N(C(=O)Cn1cc(S(=O)(=O)CC(=O)N2CCOCC2)c2ccccc21)C(C)C`, the inhibition was -2.48% (inactive).

On to `O=C(CNS(=O)(=O)c1ccc(Br)s1)N1CCN(C(=O)c2ccco2)CC1`, for which the inhibition was 0.26% (inactive).

Take `CCOc1ccc(S(=O)(=O)Nc2ccncc2)c(C)c1C`: the inhibition was -10.3% (inactive).

Consider `O=C(c1cccc(-n2cccc2)c1)N1CCN(S(=O)(=O)c2ccc(F)cc2)CC1`, for which the inhibition is -25.8% (inactive).

Take `Cc1ccc(C2CC(c3cccc(NS(C)(=O)=O)c3)=NN2S(C)(=O)=O)cc1` (stereo not given): the inhibition was 0.89% (inactive).

On to `Cc1oc(-c2ccccc2Cl)[n+]([O-])c1C`, for which the inhibition is 4.54% (inactive).

As to `CC(C)(C)C(=O)COC(=O)c1cc(S(=O)(=O)N2CCCCC2)ccc1N1CCOCC1`, the inhibition was -4.54% (inactive).

Take `CN(C(=O)C1CCN(c2ncnc3c2nc2n3CCCCC2)CC1)C1CCCCC1`: the inhibition was -0.51% (inactive).

Consider `O=C(O)c1cc(S(=O)(=O)N(Cc2ccccc2)c2ccccc2)ccc1Cl`, for which the inhibition was -1.08% (inactive).

`CCc1nc2ccccc2n(CCOCCOCCn2c(=O)c(CC)nc3ccccc32)c1=O`: the inhibition is -7.86% (inactive).

On to `C#CCOCCOCCOCCNc1nc(N2CCN(C(=O)CCCCCCCCCCNC(=O)[C@H]([C@@H](C)CC)n3cc(CCCCN=C(N)N)nn3)CC2)nc(N2CCN(C(=O)CCCCCCCCCCNC(=O)[C@H](CO)n3cc(CCCSC)nn3)CC2)n1`, for which the inhibition was 134% (active).

`CCc1cc(=O)oc2c(C)c(OCC(=O)N3CC[C@@]4(O)CCCC[C@H]4C3)ccc12`: the inhibition was -6.49% (inactive).

`Cc1ccc(-c2nc3ccccc3[nH]2)cc1N`: the inhibition is -1% (inactive).

Consider `Cc1cccn2c(CNCC(C)Oc3cccnc3)c(C(=O)N3CCOCC3)nc12` (stereo not given), for which the inhibition is 13.7% (inactive).

`N[C@@H](Cc1ccccc1)C(=O)N1CCOCC1`: the inhibition is 0.06% (inactive).

On to `Cc1c(C(=O)c2cccc([N+](=O)[O-])c2)c2ccccn2c1CCC#N`, for which the inhibition is -12.6% (inactive).

Take `CCN(CC)S(=O)(=O)c1ccc(C(=O)N2CCN(C3=NS(=O)(=O)c4ccccc43)CC2)cc1`: the inhibition was -8.64% (inactive).

As for `CCCCS(=O)c1snnc1C` (stereo not given), the inhibition is -5.28% (inactive).

For the molecule `O=C(Nc1ccc2oc(-c3ccccc3F)nc2c1)c1ccco1`, the inhibition is 15.1% (inactive).

For the molecule `CC(=O)c1sc(NC(=O)CCN2C(=O)C3CC=CCC3C2=O)nc1-c1ccccc1` (stereo not given), the inhibition is 0.93% (inactive).

As to `Cc1cc(C(=O)OCC(=O)Nc2ccccc2Cl)c(C)o1`, the inhibition is -1% (inactive).

Turning to `COC(=O)C1CCCCN1C(=O)c1ccc(OC2CCN(C(C)=O)CC2)c(OC)c1` (stereo not given), the inhibition was 5.86% (inactive).

What is called inhibition is the relative decrease from the control value, in per cent.
